Results filed as inconclusive are left out. Active and inactive are the calls of the source. Unless noted, calls come from the whole dose curve; as a rule, active = well fitted curve in the direction sought with a large enough effect in the repeat runs; inconclusive = weak or mixed curves; inactive = no such curve, though single readings can be large; an effect the other way counts as inactive or inconclusive.
Experiments:
[1] = qHTS assay to identify small molecule antagonists of the glucocorticoid receptor (GR) signaling pathway - cell viability counter screen (AID 720693); note: nearly all actives have a fitted effect of over 55% in size; note: potency is the fitted concentration of half-maximal effect
[2] = qHTS assay for identifying genotoxic compounds that show differential cytotoxicity against isogenic chicken DT40 cell lines with known DNA damage response pathways - wild type cell line (AID 743012); note: nearly all actives have a fitted effect of over 60% in size; note: potency is the fitted concentration of half-maximal effect
Method in brief: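 Viability by ATP luminescence (CellTiter-Glo, 30 min RT) after 40 h compound treatment at 37 C/5% CO2, using 300 parental DNA repair-proficient DT40 cells per well.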

[3] = qHTS assay for identifying genotoxic compounds that show differential cytotoxicity against isogenic chicken DT40 cell lines with known DNA damage response pathways - Rev3 mutant cell line (AID 743014); note: nearly all actives have a fitted effect of over 55% in size; note: potency is the fitted concentration of half-maximal effect
[4] = qHTS assay for identifying genotoxic compounds that show differential cytotoxicity against isogenic chicken DT40 cell lines with known DNA damage response pathways - Rad54/Ku70 mutant cell line (AID 743015); note: nearly all actives have a fitted effect of over 60% in size; note: potency is the fitted concentration of half-maximal effect
[5] = qHTS assay to identify small molecule antagonists of the androgen receptor (AR) signaling pathway - cell viability counter screen (AID 743033; note: nearly all actives have a fitted effect of over 45% in size; note: potency is the fitted concentration of half-maximal effect)
[6] = qHTS assay to identify small molecule antagonists of the androgen receptor (AR) signaling pathway using the MDA cell line - cell viability counter screen (AID 743041; note: nearly all actives have a fitted effect of over 45% in size; note: potency is the fitted concentration of half-maximal effect)
Method in brief: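 In this qHTS counter assay, fluorescence intensity after CellTiter-Fluor addition indicated viability of MDA-kb2 AR-luc cells given compounds and R1881 for 16 h at 37C.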

[7] = molecular target: Androgen receptor (Homo sapiens) (UniProt P10275); test: qHTS assay to identify small molecule antagonists of the androgen receptor (AR) signaling pathway (AID 743035; active = well fitted inhibition curve with a large enough effect in the signal ratio in the repeat runs, not every such curve was filed as active; the % refers to the signal ratio; note: potency is the fitted concentration of half-maximal effect)
Method in brief: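 Antagonist mode: AR-bla HEK293 cells co-treated with test compounds and agonist R1881 for 16 h at 37C, 5% CO2. Beta-lactamase activity read as FRET fluorescence after 2 h room-temperature substrate loading.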

[8] = molecular target: Androgen receptor (Homo sapiens) (UniProt P10275); test: qHTS assay to identify small molecule agonists of the androgen receptor (AR) signaling pathway (AID 743036; active = well fitted activation curve with a large enough effect in the signal ratio in the repeat runs, with a control signal flat, not every such curve was filed as active; the % refers to the signal ratio)
Method in brief: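 Beta-lactamase under UAS control, stably integrated in HEK293 GripTite cells, reports receptor activation. After 16 h compound treatment, cells received FRET substrate for 2 h at room temperature before fluorescence reading.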

[9] = molecular target: Androgen receptor (Homo sapiens) (UniProt P10275); test: qHTS assay to identify small molecule agonists of the androgen receptor (AR) signaling pathway using the MDA cell line (AID 743040; note: nearly all actives have a fitted effect of over 20% in size)
Method in brief: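 Cell-based luciferase reporter: MDA-kb2, MMTV promoter (AR + GR response elements). 16 h compound exposure at 37C; ONE-Glo, 30 min RT, luminescence.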

[10] = molecular target: Androgen receptor (Homo sapiens) (UniProt P10275); test: qHTS assay to identify small molecule antagonists of the androgen receptor (AR) signaling pathway using the MDA cell line (AID 743042; note: potency is the fitted concentration of half-maximal effect; nearly all actives have a fitted effect of over 55% in size)
Method in brief: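 MDA-kb2 cells (human breast carcinoma, stably carrying an MMTV-luciferase reporter responsive to AR and GR) were plated at 3,000 cells/well and preincubated 5 hr at 37C, then given compound plus R1881 agonist for 16 h. ONE-Glo luminescence was read.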

Measured: Potency

Sequence of Androgen receptor (Homo sapiens) (P10275 whole entry, looked up): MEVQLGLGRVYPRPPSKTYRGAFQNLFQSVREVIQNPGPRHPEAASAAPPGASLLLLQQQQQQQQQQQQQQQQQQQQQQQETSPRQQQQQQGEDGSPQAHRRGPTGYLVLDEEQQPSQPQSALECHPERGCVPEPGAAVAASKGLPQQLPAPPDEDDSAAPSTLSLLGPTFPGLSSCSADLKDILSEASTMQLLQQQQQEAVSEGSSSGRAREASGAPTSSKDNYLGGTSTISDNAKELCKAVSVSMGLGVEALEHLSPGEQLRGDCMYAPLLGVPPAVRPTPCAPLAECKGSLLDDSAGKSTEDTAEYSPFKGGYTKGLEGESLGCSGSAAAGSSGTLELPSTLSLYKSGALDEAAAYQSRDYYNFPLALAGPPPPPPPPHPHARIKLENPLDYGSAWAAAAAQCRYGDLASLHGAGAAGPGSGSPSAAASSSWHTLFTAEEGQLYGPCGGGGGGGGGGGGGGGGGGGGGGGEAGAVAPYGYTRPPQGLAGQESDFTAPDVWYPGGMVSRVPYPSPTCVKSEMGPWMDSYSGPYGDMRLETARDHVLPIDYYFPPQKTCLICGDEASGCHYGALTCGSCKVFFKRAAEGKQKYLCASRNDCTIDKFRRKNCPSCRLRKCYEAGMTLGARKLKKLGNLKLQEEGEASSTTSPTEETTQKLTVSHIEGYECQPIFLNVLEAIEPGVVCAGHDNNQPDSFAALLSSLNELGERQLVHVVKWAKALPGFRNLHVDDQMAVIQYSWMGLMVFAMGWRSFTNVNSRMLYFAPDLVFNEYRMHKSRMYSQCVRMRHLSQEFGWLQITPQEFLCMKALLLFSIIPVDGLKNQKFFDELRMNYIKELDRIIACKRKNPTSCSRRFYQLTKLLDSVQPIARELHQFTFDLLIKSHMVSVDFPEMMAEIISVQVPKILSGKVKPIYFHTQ

Nc1ccccc1-c1ccccc1
inactive: [1] | [2] | [3] | [4] | [5] | [6]

Clc1cc(Cl)c(-c2cc(Cl)c(Cl)cc2Cl)cc1Cl
inactive: [1] | [2] | [3] | [4] | [5] | [6]

ClC(Cl)C(Cl)(Cl)Cl
inactive: [1] | [2] | [3] | [4] | [5] | [6]

CCCC[N+]1(C)CCCC1 (tested in a mixture with another compound)
inactive: [1] | [2] | [3] | [4] | [5] | [6]

COc1c2c(cc3c1OCO3)CCN(C)C2
inactive: [1] | [2] | [3] | [4] | [5] | [6]

CN
inactive: [1] | [2] | [3] | [4] | [5] | [6]

CC(Cl)CCl (stereo unspecified)
inactive: [1] | [2] | [3] | [4] | [5] | [6]

CCC1(CC)C(=O)N=C(O)NC1=O
inactive: [1] | [2] | [3] | [4] | [5] | [6]

CC1(C)[C@H](/C=C2\CCSC2=O)[C@@H]1C(=O)OCc1coc(Cc2ccccc2)c1
inactive: [1] | [5] | [6]
active: [2] 6.86 µM | [3] 5.45 µM | [4] 10.9 µM

CCCCN(CCCC)C(=S)[S-].CCCCN(CCCC)C(=S)[S-].[Ni+2]
inactive: [1] | [2] | [3] | [4] | [5] | [6]

CN/C(=N\[N+](=O)[O-])NCc1cnc(Cl)s1
inactive: [1] | [2] | [3] | [4] | [5] | [6]

CSC(C)(C)/C=N/O
inactive: [1] | [2] | [3] | [4] | [5] | [6]

C[N+]1(C)[C@@H]2CC[C@H]1CC(OC(=O)C(CO)c1ccccc1)C2 (stereo partly specified)
inactive: [1] | [2] | [3] | [4] | [5] | [6]

CC(C)Br
inactive: [1] | [2] | [3] | [4] | [5] | [6]

CC(O)C(=O)[O][Hg][c]1ccccc1 (stereo unspecified)
active: [1] 0.549 µM | [2] 0.273 µM | [3] 0.217 µM | [4] 0.154 µM | [5] 2.45 µM | [6] 4.86 µM

[Cl-].[Cl-].[Cl-].[Yb+3]
inactive: [1] | [2] | [3] | [4] | [5] | [6]

N#CSCc1ccccc1
inactive: [1] | [2] | [3] | [4] | [5] | [6]

CCOP(=O)(OCC)Oc1cc(C)nc(C(C)C)n1
inactive: [1] | [2] | [3] | [4] | [5] | [6]

ClSC(Cl)(Cl)Cl
inactive: [1] | [2] | [3] | [4] | [5] | [6]

COc1ccc2c3c1O[C@H]1[C@H](O)CC[C@H]4[C@@H](C2)N(C)CC[C@@]341
inactive: [1] | [2] | [3] | [4] | [5] | [6]

CCC[CH2][Sn]([CH2]CCC)([CH2]CCC)[CH2]CCC
active: [1] 54.9 µM | [2] 7.7 µM | [3] 21.7 µM | [4] 8.63 µM | [5] 43.6 µM | [6] 61.1 µM

O=[N+]([O-])c1ccc(Cl)c(Cl)c1Cl
inactive: [1] | [2] | [3] | [4] | [5] | [6]

CCCCn1cc[n+](C)c1 (tested in a mixture with another compound)
inactive: [1] | [2] | [3] | [4] | [5] | [6]

Nc1nc(N)nc(Cl)n1
inactive: [1] | [2] | [3] | [4] | [5] | [6]

Cc1cnc2c(C(=O)O)c(Cl)ccc2c1
inactive: [1] | [2] | [3] | [4] | [5] | [6]

O=[N+]([O-])c1ccccc1-c1ccccc1
inactive: [1] | [2] | [3] | [4] | [5] | [6]

COP(=O)(OC)O/C(=C\Cl)c1cc(Cl)c(Cl)cc1Cl
active: [2] 17.2 µM | [3] 30.6 µM | [4] 17.2 µM | [7] 21.9 µM | [10] 54.5 µM
inactive: [1] | [8] | [9] | [6]

[F][Sn]([c]1ccccc1)([c]1ccccc1)[c]1ccccc1
active: [1] 0.977 µM | [2] 0.243 µM | [3] 0.433 µM | [4] 0.306 µM | [5] 1.23 µM | [6] 3.86 µM

— PubChem BioAssay (Tox21)
